Pf growth 48h: inhibits P. falciparum growth in the first generation, 48 h; P. falciparum luciferase growth in erythrocytes, 48 h; Potency, µM (highest dose often 28.7 µM), usual class: inhibitors; 310,000 compounds, 5.9% hits; AID 504832
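Cell-based growth assay: transgenic P. falciparum expressing firefly luciferase, cultured in red cells within RPMI 1640 containing 0.5% w/v Albumax, 24 mM bicarbonate and gentamycin. A drop in luciferase activity indicates inhibition.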
Shiga toxin inh: blocks Shiga toxin action in Vero cells; inhibition, % at 38.7 µM; 290,000 compounds, 9.2% hits; Vero cells, Shiga toxin protein synthesis inhibition reporter; in the data active = inhibition mostly above about 28%, no sharp cut-off; inactive = mostly below about 43%
Cycloheximide cs: counter-screen hit for Shiga toxin inhibitors, cycloheximide | 300,000 compounds, 12% hits | AID 2314 | cell reporter, cycloheximide protein synthesis inhibition counterscreen | max response, %; in the data active = max response mostly above about 13%, no sharp cut-off; inactive = mostly below about 14%; also: read at 38.3 µM for the half of the compounds with a filed dose
Pf growth 96h: P. falciparum growth inhibition at 96 hours. P. falciparum luciferase reporter growth, 96 h. Potency, µM (titrated, usually from 28.7 µM), hits mostly inhibitors. 320,000 compounds, 6.9% hits. AID 504834
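Delayed-death screen, second-generation endpoint: infected erythrocytes, 2% hematocrit, 0.05% parasitemia final; 96 hours at 37 C, 5% CO2; luciferase detection reagent; luminescence decrease equals reduced growth.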
A number is an active result; . = inactive; ? = inconclusive; / = no result given; [ ] = remark or other dose. In the library only some 21% were active in any assay of this set; here they are far more common. Unless noted, calls follow the shape of the dose curve; as a rule, active = well fitted inhibition curve with a large enough effect; inconclusive = small, poorly fitted or top-dose-only effect, or another doubt; inactive = no such curve, though single readings can be large or run the other way.

SMILES	Pf growth 48h	Shiga toxin inh	Cycloheximide cs	Pf growth 96h
Cc1ccc(Cl)cc1N1CCN(C(c2ccc(C#N)cc2)c2nnnn2C2CCCC2)CC1 (stereo not given)	2.33µM	.	.	.
O=C(COC(=O)c1ccccc1OC(F)F)Nc1ccc2[nH]c(=O)[nH]c2c1	.	/	/	.
NCC(=O)N[C@@H](CCCN=C(N)N)C(=O)NCC(=O)N[C@@H](CC(=O)O)C(=O)N[C@@H](CC(N)=O)C(=O)N1CC[C@@H](C(=O)O)C1	/	.	.	/
CCn1cc(/C=N\NC(=O)Cc2ccc(Cl)cc2)cn1	.	.	.	.
Cc1ccc(C(=O)NC(=S)NCC2CCCO2)cc1Br (stereo not given)	.	78	52	.
CCOC(=O)C1C(=O)C=C(c2ccc(C)cc2)CC1c1ccco1 (stereo not given)	?	54	21	.
Cc1cc(C(=O)N2CCCC(CNS(=O)(=O)c3cccs3)C2)nn1C (stereo not given)	.	.	.	.
COc1cc(/C=C/C(=O)Nc2ccc3nc4n(c(=O)c3c2)CCCC4)cc(OC)c1OC	?	.	.	.
Cc1nc(N2CCN(Cc3ccccc3)CC2)nc2c1C(=O)CC(C)C2 (stereo not given)	.	.	.	/
CCOC(CCn1ccc(O)c(Cc2ccc(Cl)cc2)c1=O)OCC	?	.	.	.
CCOc1cc2[nH]c(=O)n(CCCC(=O)N(C)Cc3ccccc3)c(=O)c2cc1OCC	?	.	.	.
CCN=c1scc(C)n1/N=C/c1cc(Br)c(O)c(OC)c1	?	.	14	5.9µM
NOCc1ccccc1	/	.	32.2	/
CN(C)CC(CCC(CN(C)C)C(=O)c1ccccc1)C(=O)c1ccccc1 (stereo not given)	6.6µM	.	.	13µM
COc1cccc(-c2nnc(SCC(N)=O)n2-c2ccc(Cl)cc2)c1	.	.	.	/
O=[N+]([O-])c1cccc(/C=C/c2nc(C=Nc3ccc4ccccc4c3)c(O)o2)c1	.	.	.	.
O=C(Cn1nnc(-c2cccs2)n1)NCCc1ccccc1	.	.	20	?
Cc1ccc(N(C)C(=O)c2cnn(-c3ccccc3)c2C)c(C)c1	5.2µM	/	.	5.2µM
CC1(C)Cc2ccccc2C(N/N=C/c2cccc(F)c2)=N1	.	.	.	.
CCNC(=O)c1ccccc1SCC(=O)Nc1ccc(F)cc1	.	.	.	.
Cc1ccc(NC(=O)Cn2sc3nc(C)cc(C)c3c2=O)c(Cl)c1	.	.	.	.
O=C(NC(=S)NCC1CCCO1)c1ccccc1[N+](=O)[O-] (stereo not given)	.	.	.	.
O=c1cc[nH]c2c1ccc1cccnc12	.	/	/	.
O=C(Nc1ccc(Cl)cc1C(=O)N1CCCC1)c1cccc([N+](=O)[O-])c1	.[5.75 µM]	.	.	.
NC(=O)c1ccccc1NC(=O)/C=C/c1c(Cl)cccc1Cl	.	143	27	13µM
SMILES	Pf growth 48h	Shiga toxin inh	Cycloheximide cs	Pf growth 96h
CCC(=O)N1CCc2cc(S(=O)(=O)NCCN3CCC(C)CC3)ccc21	/	.	.	1.7µM
Cc1cc(C)c2cc3c(N)c(C(=O)N4CCOCC4)sc3nc2c1	?	.	.	?
CCOC(=O)C1CCCN(CC(=O)NC2=Nc3ccccc3N=C(C)C2c2ccccc2)C1 (stereo not given)	10.4µM	.	.	?
CN1C(=O)N(C)C(=O)C2(Cc3cc([N+](=O)[O-])ccc3N3CCN(C(=O)c4ccccc4)CC32)C1=O (stereo not given)	?	.	.	.
COc1cccc(OC)c1C(=O)Nc1nc(COc2ccccc2)cs1	.	.	.	.
C=CCOc1ccccc1CNc1ccc2c(c1)OCCO2	.	53	27	.
COc1ccccc1CNc1ncc(-c2ccccc2)n1C	.	40	21	.
CC(NC(=O)Nc1cccc(Cl)c1)C(c1cccs1)N1CCCC1 (stereo not given)	?	.	.	9.3µM
CCN(CC(=O)Nc1ccccc1C(F)(F)F)C(=O)Cc1ccc2c(c1)CCC2	?	/	/	.
COc1ccccc1NS(=O)(=O)c1cc(NC(=O)c2cccs2)ccc1N1CCCCC1	?	.	.	3.7µM
Cn1cc(Br)c(C(=O)Nc2ncc(Br)s2)n1	.	.	36	.
COc1ccc(-n2c(O)c(/C=N/NS(=O)(=O)c3ccc(C)c([N+](=O)[O-])c3)c3ccccc3c2=O)cc1OC	?	.	.	12µM
Cc1ccc(C(=O)OC(C)C(=O)Nc2ccc3c(c2)OCO3)c(O)c1 (stereo not given)	.	/	/	.
Cc1c(NC(=O)COC(=O)c2ncc(Cl)c(Cl)c2Cl)c(=O)n(-c2ccccc2)n1C	.	/	/	.
CCC(c1nnnn1CCc1ccccc1)N1CCN(C(=O)c2ccco2)CC1 (stereo not given)	.	.	.	9.3µM
CC1=CC(C)C2(CO)COC(c3ccccc3O)C1C2C (stereo not given)	.	.	.	.
O=C(NCc1cccnc1)Nc1ccccc1	.	.	.	.
NCCSC1CC(=O)N(c2ccc(F)cc2)C1=O (stereo not given)	.	.	8.3	9.3µM
CCN1CCN(c2cc(C)c3cc(NC(=S)N4CCCC4)ccc3n2)CC1	.	.	.	.
C=CCn1c(=O)c(C(=O)NC2CC2)c(O)c2cc(OC)c(OC)cc21	.	.	.	12µM
Cc1ccc(C(c2nnnn2Cc2cccs2)N2CCN(C(=O)c3ccco3)CC2)cc1 (stereo not given)	?	.	.	?
COc1cccc(NC(=O)CN(C)C(=O)c2ccc(-c3ccc(Cl)cc3)o2)c1	1.7µM	/	/	5.9µM
COc1cccc(-c2noc(-c3ccc4c(c3)OCO4)n2)c1	.	.	.	.
Cc1cc(Oc2ccc(C(C)(C)C)cc2)nc(N2CCOCC2)n1	/	.	.	10µM
CCc1nc2cc3sc(CC)nc3cc2s1	.	74.1	24.5	?
SMILES	Pf growth 48h	Shiga toxin inh	Cycloheximide cs	Pf growth 96h
CCCC(=O)Nc1ccc(C2C(=O)c3ccccc3C2=O)cc1	.	.	12	.
CC12COC3(C(=O)Nc4ccccc4)CC1CCC32C (stereo not given)	.	.	.	.
O=C1Nc2ccccc2C(O)(C(=O)NCc2ccco2)N1c1ccccc1 (stereo not given)	.	.	.	?
O=C(CCCN1C(=O)/C(=C/c2ccccc2Cl)SC1=S)NNC(=O)c1ccc(Cl)cc1Cl	?	.	.	.
O=C(CCS(=O)(=O)Cc1ccccc1F)NCc1ccccc1Cl	.	.	.	.
CC1CCN(C(=O)CSc2nc3c(c(=O)n2C)SCC3)CC1	.	.	18	?
CCCc1nnc(NC(=O)CCC(=O)N2CCC(C)CC2)s1	.	.	.	?
C/C(=N/NC(=O)CCc1ccccc1)c1ccc2c(c1)OCO2	.	.	.	?
Cc1cc(=O)n2[nH]c(-c3ccccc3)cc2n1	.	66	.	/
COc1ccc(OCCN2C(=O)c3ccccc3C2=O)c([N+](=O)[O-])c1	.	62	96	.
COCCN1CCCC(CNCc2cn(C)nc2-c2ccc(Oc3ccccc3)cc2)C1 (stereo not given)	6.6µM	.	.	?
CCCn1ncc(CN2CCCC(C(=O)c3cccc(OC(C)C)c3)C2)c1C (stereo not given)	13µM	.	.	12µM
CCc1cc(C(=O)O)c(NC(=O)/C=C/c2ccc(OC)c(OC)c2)s1	?	.	.	?
CCOc1ccc(CCNC(=O)Cn2ccc3ccccc3c2=O)cc1OCC	.	.	.	?
CCC(C(=O)NCCN1CCOCC1)n1c2ccccc2c2nc(=O)cc(C)n21 (stereo not given)	.	.	.	?
Cc1cc2nc(-c3ccc(SCC(=O)N4CCN(C(=O)c5ccco5)CC4)nc3)[nH]c2cc1C	?	26	20	.
Cc1cc(NC(=O)CSc2nnc(-c3ccc(Br)o3)n2Cc2ccccc2)no1	?	.	.	?

Source: PubChem
